# The list is not random: actives were taken first. Their share in the collection is about 9.5%.
# SARS PLpro yeast = blocks SARS-CoV papain-like protease in a yeast assay; S. cerevisiae expressing SARS-CoV PLpro, growth rescue; actives 0.19% (n = 330,000); Potency, µM (top dose mostly 32.9 µM), inactives show at the highest dose activity, positive = growth rescue, usual class: activators; note: 0% is about no effect; nearly all actives have a fitted effect of over 55% in size
# RE007 growth inh = less growth of the S. pombe RE007 Vpr strain | S. pombe RE007 Vpr strain, BacTiter-Glo ATP luminescence, 24 h | Potency, µM (doses to about 92.2 µM), for inactives: top-dose activity change, negative = less growth, hits mostly inhibitors | actives 0.21% (n = 360,000); active = well fitted falling curve with a large enough effect; inconclusive = small, poorly fitted or top-dose-only effect; inactive = no such curve, though single readings can be large or run the other way; note: % is set by controls: 0 for no effect and ±100 for the full control effect; nearly all actives have a fitted effect of over 50% in size
#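 Fission yeast RE007 carrying one integrated HIV-1 vpr copy, seeded at OD 0.01 in PMG+AL medium with 23 nL pinned compound. Grown 24 h at 30 degrees; viability read by BacTiter-Glo luminescence after 5 min.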
# NS1 inh = inhibitors of influenza NS1 protein function; Potency, µM (top dose mostly 46.1 µM), for the others: at the highest dose activity, positive = more growth; actives 0.4% (n = 270,000); AID 2326; note: actives are rising curves; nearly all actives have a fitted effect of over 50% in size
#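 Growth recovery, yeast-based: influenza A NS1 expressed in S. cerevisiae causes slow growth, and suppressors are detected by OD600. The parent strain without NS1 is used as positive control.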
# Pf growth 48h = inhibits P. falciparum growth in the first generation, 48 h; AID 504832; actives 5.9% (n = 310,000); P. falciparum luciferase growth in erythrocytes, 48 h; Potency, µM (series often up to 28.7 µM), without a hit: at the highest dose activity change, negative = inhibition, hits mostly inhibitors; active = well fitted inhibition curve with a large enough effect; inconclusive = small, poorly fitted or top-dose-only effect, or another doubt; inactive = no such curve, though single readings can be large or run the other way; note: % is set by controls: 0 for no effect and ±100 for the full control effect
#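 Cell-based growth assay: transgenic P. falciparum expressing firefly luciferase, cultured in red cells within RPMI 1640 containing 0.5% w/v Albumax, 24 mM bicarbonate and gentamycin. A drop in luciferase activity indicates inhibition.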
# Pf growth 96h = P. falciparum growth inhibition at 96 hour, primary screen for plastid delayed-death inhibitors. P. falciparum luciferase reporter growth, 96 h. Potency, µM (doses to about 28.7 µM), for inactives: top-dose activity change, negative = inhibition, actives largely listed as inhibitors. actives 6.9% (n = 320,000); active = well fitted inhibition curve with a large enough effect; inconclusive = small, poorly fitted or top-dose-only effect, or another doubt; inactive = no such curve, though single readings can be large or run the other way; note: % is set by controls: 0 for no effect and ±100 for the full control effect
#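 Infected RBCs, 2% Hct / 0.05% parasitemia final; luciferase-reporter P. falciparum; cpd 96 h, 37 C, 5% CO2; luciferase detection reagent; luminescence.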
# * hit, by the source's call; ? = inconclusive; / = not tested or not shown; [ ] = another dose, or the depositor's remark. Unless noted, calls come from the whole dose curve. Potency is the fitted concentration of half-maximal effect.
SMILES,SARS PLpro yeast,RE007 growth inh,NS1 inh,Pf growth 48h,Pf growth 96h
Cc1ccc(OC(=O)C2CSC3(C)CCC(=O)N23)c(Br)c1 (stereo unspecified),-1.7%,29.1%,/,23.3%,5.86µM*
CN1CCC(OC(=O)c2ccc(Cl)cc2Cl)CC1,-0.6%,9.5%,5.8%,9.2%,7.38µM*
CN(Cc1ccccc1)C(=O)COC(=O)CCN1C(=O)C2CC=CCC2C1=O (stereo unspecified),-5.3%,9.0%,/,-9.9%,-3.5%
Cc1nc(N2CCN(c3ccccn3)CC2)c2c(C)c(C(=O)N3CCN(c4cccc(Cl)c4)CC3)sc2n1,0.0%,-1.9%,15.0%,?,0.6%
CC(=O)c1c(C)nc(-c2ccccc2)nc1N,0.7%,-2.2%,-2.1%,78.0%,42.9%
COc1ccc(C(=O)NCC(c2cccs2)N2CCc3ccccc32)c(OC)c1 (stereo unspecified),0.1%,-12.6%,/,10.4µM*,5.22µM*
O=C(Nc1ccc2c(c1)OCO2)[C@@H]1[C@@H]2C(=O)N(C3CCCCC3)C(=O)[C@@H]2C2c3ccccc3C=CN21 (stereo partly specified),0.8%,/,15.3%,?,-10.9%
Cc1cc(C)c(-c2csc(NC(=O)/C=C/c3cccs3)n2)c(C)c1,-11.4%,1.1%,10.1%,-20.3%,11.7µM*
N#Cc1nc(Nc2cc(F)cc(F)c2)c2ncn(CC(F)F)c2n1,13.8%,/,/,?,0.294µM*
O=C(C=Cc1cccnc1)c1ccccc1,/,44.7µM*,/,/,/
Cc1ccccc1N=C(N)Nc1ccccc1C,-0.5%,1.0%,/,?,10.4µM*
COc1ccc(S(=O)(=O)N2CCCCC2)cc1NC(=O)c1ccc(N2CCCC2=O)cc1,-3.3%,-7.0%,/,9.28µM*,?
CCNc1nc(NC(C)C)nc(Oc2ccc(OCc3ccccc3)nn2)n1,2.1%,?,4.4%,?,-33.0%
CCc1ccc(CN(C)C(=O)C2CCC(=O)N(CC3CCCCC3)C2)cc1 (stereo unspecified),-4.3%,-11.3%,1.6%,?,13.1µM*
Cc1ccc(-n2nc3c(c2NC(=O)C(C)C)CS(=O)(=O)C3)c(C)c1,-1.6%,2.9%,6.6%,0.0147µM*,?
O=C(CNC(=O)c1ccccc1)OC(C(=O)Nc1cc(C(F)(F)F)ccc1Cl)c1ccccc1 (stereo unspecified),6.9%,-1.1%,1.8%,/,13.1µM*
Cc1ccc(OCc2cnc(Cl)s2)c(C)c1,-0.4%,-2.0%,0.0%,22.2%,-1.5%
COc1ccc([N+](=O)[O-])cc1NCc1ccccc1,?,-28.7%,-14.3%,17.6%,3.29µM*
O=C(O)C1CCCCC1C(=O)NCCc1ccc(F)cc1 (stereo unspecified),0.4%,13.0%,3.9%,21.3%,9.28µM*
CCOC(=O)c1ccc(NC(=O)NNS(=O)(=O)c2cc(OC)ccc2OC)cc1,0.3%,2.3%,8.2%,41.4%,5.22µM*
CC(=O)c1ccc(NC(=S)Nc2cccc3cnccc23)cc1,-5.1%,-28.8%,-45.0%,1.85µM*,2.62µM*
CN(N=O)c1ccc(/C=C\c2ccnc3ccccc23)cc1,/,/,-10.8%,/,/
COC(=O)c1scc(C)c1S(=O)(=O)Nc1ccc(C)cc1,-1.5%,2.6%,-5.9%,?,11.7µM*
COc1cc(SC)ccc1C(=O)Nc1ccc2ncccc2c1,-15.1%,0.1%,-29.4%,180.9%,107.0%
Cc1cc(C)cc(NC(=O)[C@H](Cc2c[nH]c3ccccc23)NC(=O)[C@@H]2Cc3ccccc3CN2)c1,-6.5%,-18.1%,2.0%,9.28µM*,?
SMILES,SARS PLpro yeast,RE007 growth inh,NS1 inh,Pf growth 48h,Pf growth 96h
NC(=O)CCC1NC(=O)C(Cc2ccccc2)NC(=O)C(Cc2ccc(O)cc2)NC(=O)CCSSCC(C(=O)N2CCCC2C(=O)NC(CCCN=C(N)N)C(=O)NCC(N)=O)NC(=O)C(CC(N)=O)NC1=O (stereo unspecified),/,/,/,16.3%,0.8%
CCCCC1=CC2=CC(=O)C(C)(OC(=O)CC)C(=O)C2=CN1Cc1ccco1 (stereo unspecified),2.7%,-11.3%,1.7%,30.7%,?
Nc1nc(NCCOCCO)nc(NC2CCCCC2)c1[N+](=O)[O-],-2.0%,-4.1%,-5.8%,?,11.7µM*
N#Cc1c(C(F)(F)F)cc(-c2ccc(Cl)c(Cl)c2)nc1SCCN1CCOCC1,-7.3%,-9.7%,2.8%,?,2.33µM*
CCC1CN(C(=O)N2CCC(C(=O)NCc3ccco3)CC2)c2cc(C)ccc2O1 (stereo unspecified),23.4%,1.9%,-4.0%,-23.7%,13.1µM*
COc1ccc(NC(=O)CSCC(=O)N2CCN(C(=O)c3ccco3)CC2)cc1,0.0%,-3.5%,/,-10.2%,?
COc1ccc(N(CC(=O)NCc2ccc(C)cc2)S(=O)(=O)c2c(C)noc2C)cc1,0.5%,8.3%,-2.9%,?,2.33µM*
COC(=O)c1c(-c2c(Cl)cccc2Cl)noc1NC(=O)N(C)C,1.7%,1.3%,-9.2%,16.3%,4.1%
CC(C)C[C@H](NC(=O)N1CCn2c1nc1ccccc12)C(=O)NCC1CCCO1 (stereo partly specified),?,11.2%,-9.2%,10.9%,4.8%
Cc1ccc(S(=O)(=O)N2CCN(C(=O)COC(=O)COc3ccc(Cl)cc3)CC2)c(C)c1,/,1.2%,/,/,/
COC(=O)NCC(c1cccnc1)N1CCOCC1 (stereo unspecified),3.4%,4.7%,-53.1%,31.8%,40.1%
CC(c1ccccc1)n1cncc1C(=O)O (stereo unspecified),9.4%,23.2%,-0.7%,4.1%,1.47µM*
Nc1ccc(C(=O)NCCCSc2ccccc2)cc1[N+](=O)[O-],1.2%,5.1%,-3.8%,-4.5%,?
CN(Cc1ncc[nH]1)Cc1cn(-c2ccccc2)nc1-c1ccc2c(c1)OCO2,0.5%,-6.5%,0.7%,?,-17.0%
CC(C)CCSc1nc(N2CCOCC2)c2c(c1C#N)CC(C)(C)OC2,-6.1%,-7.0%,11.1%,9.28µM*,3.4%
Cc1ccc(NC(=O)C(=O)NCCc2c[nH]c3ccccc23)cc1C,0.6%,-16.9%,5.0%,45.7%,79.1%[1.15 µM]
CCC(c1nnnn1CCOC)N(Cc1ccc(C)cc1)Cc1cc2cc(OC)ccc2[nH]c1=O (stereo unspecified),1.7%,-13.3%,-39.2%,10.4µM*,7.7%
CCCCNc1c(CN)cnc2cc(Cl)ccc12,/,/,-5.9%,/,/
COC(=O)c1sccc1NC(=O)/C=C/c1ccc(Cl)cc1,-1.3%,-13.0%,-4.6%,119.6%,13.1µM*
O=C(Cn1cc(S(=O)(=O)Cc2cccc(F)c2)c2ccccc21)N1CCOCC1,-0.1%,-6.3%,6.7%,-13.5%,-16.6%
NC1=NC(c2ccc(Cl)cc2)N(c2ccc(S(N)(=O)=O)cc2)C(N)=N1 (stereo unspecified),2.6%,/,-1.1%,?,9.28µM*
COc1ccc(CCC(=O)Nc2cc(S(=O)(=O)N3CCCCC3)ccc2N(C)C)cc1,2.2%,-3.9%,/,10.4µM*,?
CC(Sc1nc(NCc2ccccc2)nc(N2CCOCC2)n1)C(=O)Nc1ccccc1 (stereo unspecified),9.1%,18.0%,-10.7%,?,/
